Screening data deposited in PubChem BioAssay by National Center for Advancing Translational Sciences (NCATS).
KB-3-1 cytotox = qHTS assay for MDR1-selective chemotherapeutics: Primary screen using the parental adenocarcinoma cell KB-3-1 | Potency, µM (top dose mostly 46.1 µM), usual class: cytotoxic | hit rate 1.4% among 400,000 | KB-3-1 viability, CellTiter-Glo ATP luminescence, 72 h; further: on the % scale 0 is the no-effect control and ±100 the full control effect; nearly all actives have a fitted effect of over 60% in size
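72 h, 37 °C compound treatment of KB-3-1 parental cells; CellTiter-Glo added, 10 min, luminescence read. Data corrected against DMSO-only plates and normalized before curve fitting.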
HT1080 IDH1KD tx = qHTS for induction of synthetic lethality in tumor cells producing 2HG: qHTS for the HT-1080-IDH1KD cell line; HT-1080 IDH1 knockdown viability, ATP luminescence, 48 h; Potency, µM (highest dose often 46.1 µM), inactives show at the highest dose activity, negative = toxicity, hits mostly cytotoxic; hit rate 2% among 360,000;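 further: 0% = DMSO wells and -100% = cell-free medium wells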
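HT-1080-IDH1KD cells (IDH1 knocked down), 750/well in RPMI with 5% FBS, treated with compound 48 h at 37 degrees C. Viability by CellTiter-Glo luminescence, normalised to DMSO and no-cell wells; concentration-response curves classed.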
SW480 rereplic = A quantitative high throughput screen for small molecules that induce DNA re-replication in SW480 colon adenocarcinoma cells; SW480 DNA re-replication, Hoechst DNA content imaging, 48 h; Potency, µM (highest dose often 46.1 µM), for inactives: at the top dose re-replication activation, actives largely listed as activators; hit rate 1.8% among 340,000; further: % of control where 0% means no effect; nearly all actives have a fitted effect of over 55% in size
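SW480 cells exposed to compounds for 48 hr at 37 C, 5% CO2, then Hoechst-stained 40 min. Nuclear DNA content imaged by fluorescence scanning (405 nm excitation, 500-530 nm emission); re-replication scored as increased high-intensity nuclei.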
MCF10A rereplic = A quantitative high throughput screen for small molecules that induce DNA re-replication in MCF 10a normal breast cells; MCF 10A DNA re-replication, Hoechst nuclear intensity, 48 h; Potency, µM (doses to about 46.1 µM), for the others: at the highest dose activity, positive = re-replication, most hits filed as activators; hit rate 2.9% among 350,000; AID 624296, 2012; further: % of control where 0% means no effect; nearly all actives have a fitted effect of over 50% in size
KB-V1 cytotox = qHTS assay for MDR1-selective chemotherapeutics: Primary screen using the drug-selected MDR subline cells KB-V1. KB-V1 MDR cells viability, CellTiter-Glo, 72 h. Potency, µM (top dose mostly 46.1 µM), actives largely listed as cytotoxic. hit rate 3.4% among 400,000; further: on the % scale 0 is the no-effect control and ±100 the full control effect; nearly all actives have a fitted effect of over 60% in size
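KB-V1 cells (P-gp-expressing MDR subline of KB-3-1) in phenol-red-free DMEM with 10% FBS were exposed to library compounds over a concentration series for 72 h at 37 degrees C. Viability read by CellTiter-Glo luminescence; concentration-effect curves fitted after normalization.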
HT1080-NT tox = qHTS for induction of synthetic lethality in tumor cells producing 2HG: qHTS for the HT-1080-NT fibrosarcoma cell line. AID 686970, 2013. Potency, µM (highest dose often 46.1 µM), for inactives: at the top dose activity, negative = less viability, hits mostly cytotoxic. HT-1080-NT fibrosarcoma viability, CellTiter-Glo ATP luminescence, 48 h. hit rate 1.6% among 360,000;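 further: NT is the 2HG producing partner of a matched IDH1 knockdown line; 0% = DMSO-treated cells and -100% = media-only wells without cells; nearly all actives have a fitted effect of over 55% in size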
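Luminescent CellTiter-Glo readout after 48 hours of compound exposure at 37 degrees C defined viability of HT-1080-NT cells. Activity was normalized to DMSO wells and cell-free media wells; concentration-response curves were fitted and assigned curve classes.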
An asterisk follows results filed as active; i = inactive; ? = inconclusive; / = no result shown; [ ] = remark or other dose. Sampled rows, rich in hits. Any-hit rate of the full collection: about 8%. The call rests on the fitted dose curve; in most records, active means well fitted curve in the direction sought with a large enough effect; inconclusive means small, poorly fitted or top-dose-only effect, or another doubt; inactive means no such curve, though single readings can be large; an effect the other way counts as inactive or inconclusive. Potency means the concentration at half of the fitted maximal effect.

SMILES	KB-3-1 cytotox	HT1080 IDH1KD tx	SW480 rereplic	MCF10A rereplic	KB-V1 cytotox	HT1080-NT tox
COc1ccc(C2C(C(=O)Nc3cccnc3)=C(C)Nc3nc(SCc4ccccc4)nn32)cc1 (stereo not given)	i	/	/	/	?	/
Cc1ccccc1-c1ccc(CN2C(C(C)C)C(=O)N(Cc3cn(CCC4OCCO4)nn3)CCS2(=O)=O)cc1 (stereo not given)	i	?	/	/	?	?
CCc1ccc(NS(=O)(=O)c2cc(Br)cc3c2N(C(C)=O)CC3)cc1	i	/	/	/	i	/
COc1ccc(N2CCC(CNC(=O)Nc3ccccc3)C2)cc1 (stereo not given)	i	8%	-15%	19%	16µM*	1%
CCOc1ccc(S(=O)(=O)N(CC(=O)NCCc2ccc(OC)cc2)c2ccccc2)cc1	i	/	/	/	i	/
CCN(CC(=O)Nc1ccc(NC(C)=O)cc1)C(=O)/C=C/c1ccco1	i	-2%	-35%	3%	?	2%
CSc1nc(SCC(=O)NC(c2ccccc2)c2ccccc2)c2c3c(sc2n1)CN(C)CC3	?	?	5.8µM*	5.2µM*	?	-28%
COC(CNC(=O)C(=O)Nc1cc2c3c(c1)CC(=O)N3CCC2)OC	i	1%	-3%	1%	i	6%
CCOc1cc(N2CCOCC2)c(OCC)cc1NC(=O)Cc1ccc(OC)c(OC)c1	?	1%	-1%	5%	5.8µM*	-1%
COc1ccccc1CCC(=O)Nc1ncc(C)s1	?	-2%	?	?	23µM*	-15%
Cc1ccc(S(=O)(=O)N2CCCCC2CCNC(=O)C(=O)NCCc2ccco2)cc1 (stereo not given)	5.2µM*	18µM*	6.5µM*	3.7µM*	6.5µM*	10µM*
COc1ccc(C(=O)c2ccc(OC)c(OC)c2)cc1OC	i	-7%	6%	12%	i	0%
COc1ccccc1CNCc1ccc(OC)c2ccccc12	i	-58%	-3%	1%	?	15µM*
Cc1cccc(CCNC(=O)c2cc(S(=O)(=O)N3CCCCC3)c[nH]2)c1	i	-1%	-3%	1%	i	13%
COc1ccccc1N(CC(=O)NCCSCc1cccc(C)c1)S(=O)(=O)c1ccccc1	?	-13%	16%	18µM*	?	-8%
CC(=O)Nc1ccc(S(=O)(=O)N2c3ccc(F)cc3CCC2C)cc1 (stereo not given)	9.2µM*	21µM*	18µM*	?	i	?
Cc1cc2c(cc1S(=O)(=O)Nc1cccc(C#N)c1)OCC(=O)N2	i	/	/	/	i	/
Cc1nn2c3c(cnc2c1-c1ccc(Cl)cc1)C(=O)CC(c1ccco1)C3 (stereo not given)	i	-2%	2%	5%	5.8µM*	-1%
Cc1cccc(NC(=S)NNc2ncc(C(F)(F)F)cc2Cl)c1	?	-17%	4%	24%	15µM*	-1%
COc1cccc(-c2cc(C(=O)Nc3cccnc3)c3ccccc3n2)c1	i	-4%	1%	16%	?	-3%
CS(=O)c1ccccc1-c1nc(-c2ccc([N+](=O)[O-])cc2)no1 (stereo not given)	?	13%	-6%	3%	8.2µM*	17%
O=C(CSc1ccc(-c2cccnc2)nn1)Nc1ccccc1	i	-9%	-29%	1%	?	10%
C[N+]1(CC(=O)c2ccc3c(c2)CCCC3)CCOCC1	?	/	/	/	i	/
CC(=O)c1cccc(Nc2cc(C)nc3c(C)cc(C)cc23)c1	i	?	10%	?	16µM*	-18%
CCOc1ccc(CC(=O)Nc2ccc(S(=O)(=O)N3CCCC3)cc2)cc1	/	-8%	13%	6%	/	2%
SMILES	KB-3-1 cytotox	HT1080 IDH1KD tx	SW480 rereplic	MCF10A rereplic	KB-V1 cytotox	HT1080-NT tox
CC1CN(S(=O)(=O)c2cccc(C(=O)OCCOc3ccccc3)c2)CC(C)O1 (stereo not given)	i	-8%	-6%	-2%	12µM*	-2%
Cc1noc(NS(=O)(=O)c2ccc(NC(=O)CSc3nc4c(cc3C#N)CCCC4)cc2)c1C	i	3%	2%	23µM*	?	2%
CN(C)Cc1nc2ccccc2c(=O)n1Cc1nc(-c2cccc([N+](=O)[O-])c2)cs1	i	?	1%	14%	?	-28%
O=C(N/N=C\c1ccccc1F)c1ccc(-c2ccccc2)cc1	i	2%	2%	8%	i	-2%
COCCNC(=O)C1CCCN(C(=O)c2ccc(C(F)(F)F)nc2C)CC1 (stereo not given)	i	20%	/	/	i	?
CC1CCc2cc(F)ccc2N1C(=O)CSc1nnc(-c2cccs2)n1C (stereo not given)	i	2%	-2%	9%	7.3µM*	-1%
Cc1ccc(-c2cc(C(=O)N/N=C/c3ccoc3)c3ccccc3n2)cc1	i	?	?	?	i	-17%
Cc1c(C(=O)OCCOC(C)C)[nH]c2c1C(=O)CC(c1ccco1)C2 (stereo not given)	0.52µM*	0.33µM*	1.5µM*	?	0.46µM*	0.41µM*
C#CCOCCOCCOCCNc1nc(N2CCN(C(=O)CCCCCCCCCCNC(=O)[C@H](CCCCN)n3cc(C[C@@H](C)CC)nn3)CC2)nc(N2CCN(C(=O)CCCCCCCCCCNC(=O)[C@@H]([C@H](C)O)n3cc(C)nn3)CC2)n1	?	?	20%[9.22 µM]	12µM*	9.2µM*	?
O=c1cc(O)nc(SCc2ccccc2)n1-c1ccc(F)cc1	i	9%	-12%	?	i	7%
CN(CC(=O)Nc1cccc2ccccc12)C(=O)c1ccc(F)cc1F	i	2%	-3%	22%	i	2%
CSc1ncc(C(=O)Nc2ccc(C)c(Cl)c2)c(-c2ccccc2)n1	i	/	/	/	i	/
Cc1nn(Cc2ccccc2)c(Cl)c1C(=O)NCc1ccc(C)n1C	i	1%	0%	-1%	15µM*	2%
Cc1ccc(Cc2c(C(C)(C)C)nc3ccc(Br)cn23)cc1	i	-13%	/	/	i	-1%
O=C(Nc1ccc(Br)c(C(F)(F)F)c1)c1ccc(C(F)(F)F)cc1	?	13µM*	?	15µM*	?	21µM*
COc1ccc(-c2nc(SCC(=O)NC3CCCC3)c(-c3ccccc3)[nH]2)cc1OC	i	/	/	/	i	/
O=C(Cc1nc2ccccc2[nH]1)c1cccc([N+](=O)[O-])c1	?	-7%	?	7.3µM*	i	2%
CCN1C(=O)c2cccc3c(S(=O)(=O)N4CCCC4C(=O)O)ccc1c23 (stereo not given)	i	17%	18µM*	-14%	i	?
